Bioassay records (PubChem BioAssay)
Rows were chosen to be rich in hits. Some 12% of all compounds tested hit in one or more screens of this group.
L3MBTL1 inh – L3MBTL1 (human) inhibition; AlphaScreen L3MBTL1–H3K9me1 peptide binding; Q9Y468; 0.66% of 230,000 active; Potency, µM (titrated, usually from 57.1 µM), without a hit: at the highest dose activity, negative = inhibition, most hits filed as inhibitors; note: % is set by controls: 0 for no effect and ±100 for the full control effect; nearly all actives have a fitted effect of over 60% in size
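AlphaScreen proximity signal between nickel-chelate acceptor and streptavidin donor beads (final 10 ug/mL) reports binding of 50 nM L3MBTL1 to 75 nM biotin-H3 K9me1 peptide; complex incubated with compounds 30 min at room temperature; cefsulodin titration as control.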
Sfp inh – blocks B. subtilis Sfp PPTase activity. Q9F4F7. Biochemical Sfp PPTase activity, qHTS. Potency, µM, without a hit: largest response in the series, negative = inhibition, hits mostly inhibitors. 3.5% of 310,000 active;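 note: the enzyme is Sfp with the accession as filed and its product quenches rhodamine fluorescence; 0% = enzyme reaction without inhibitor and -100% = no enzyme wells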
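Sfp 15 nM + cpd, 15 min RT; start w/ rhodamine-CoA 5 uM, BHQ-2-YbbR 12.5 uM (final); 50 mM Hepes pH 7.6, 10 mM MgCl2, 0.01% NP-40, 0.01% BSA; read 525/598 nm at 0 and 30 min.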
JMJD2A Tudor – inhibitors of human JMJD2A Tudor domain; AlphaScreen JMJD2A-Tudor / H3K4me3 peptide binding; AID 504339; Potency, µM (titrated, usually from 114 µM), without a hit: at the highest dose activity change, negative = inhibition, most hits filed as inhibitors; 4.4% of 390,000 active; O75164; note: % is set by controls: 0 for no effect and ±100 for the full control effect; nearly all actives have a fitted effect of over 50% in size
Target sequence (O75164 whole entry, looked up, the tested form may be a part): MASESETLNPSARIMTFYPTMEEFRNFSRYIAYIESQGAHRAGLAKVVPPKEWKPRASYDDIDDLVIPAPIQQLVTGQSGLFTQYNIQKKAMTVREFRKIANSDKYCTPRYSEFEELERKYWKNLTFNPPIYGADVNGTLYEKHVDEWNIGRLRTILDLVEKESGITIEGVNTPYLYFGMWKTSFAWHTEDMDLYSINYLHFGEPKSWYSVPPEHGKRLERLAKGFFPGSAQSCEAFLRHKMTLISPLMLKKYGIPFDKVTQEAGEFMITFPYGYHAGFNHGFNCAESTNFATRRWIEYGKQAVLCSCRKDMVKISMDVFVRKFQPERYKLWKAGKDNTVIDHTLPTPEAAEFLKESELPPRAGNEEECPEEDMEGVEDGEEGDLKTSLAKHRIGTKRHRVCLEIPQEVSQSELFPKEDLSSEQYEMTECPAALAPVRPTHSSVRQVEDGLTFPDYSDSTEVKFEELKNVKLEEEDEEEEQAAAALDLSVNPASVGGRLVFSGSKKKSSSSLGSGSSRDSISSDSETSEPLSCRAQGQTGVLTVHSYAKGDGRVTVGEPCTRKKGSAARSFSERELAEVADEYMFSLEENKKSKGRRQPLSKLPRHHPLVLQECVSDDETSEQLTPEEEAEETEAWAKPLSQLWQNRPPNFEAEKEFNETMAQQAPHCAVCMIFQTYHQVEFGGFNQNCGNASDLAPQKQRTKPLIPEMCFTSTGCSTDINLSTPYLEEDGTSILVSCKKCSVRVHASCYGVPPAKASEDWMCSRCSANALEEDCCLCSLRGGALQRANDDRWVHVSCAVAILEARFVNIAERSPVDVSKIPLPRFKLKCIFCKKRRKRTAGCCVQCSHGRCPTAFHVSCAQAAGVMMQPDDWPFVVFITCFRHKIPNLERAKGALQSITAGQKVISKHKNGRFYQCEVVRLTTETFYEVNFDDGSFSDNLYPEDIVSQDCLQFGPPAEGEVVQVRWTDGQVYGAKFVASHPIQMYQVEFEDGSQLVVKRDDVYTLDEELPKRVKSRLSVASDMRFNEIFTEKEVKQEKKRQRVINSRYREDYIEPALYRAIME
HP1b binding inh – blocks HP1-beta chromodomain binding to methylated histone tails. P83916. AlphaScreen HP1-beta / biotin-H3K9me3 peptide binding. Potency, µM (top dose mostly 114 µM), for the others: top-dose activity change, negative = inhibition, actives largely listed as inhibitors. 0.56% of 390,000 active. AID 540317; note: nearly all actives have a fitted effect of over 70% in size
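Compound inhibition of the preformed complex between 50 nM HP1-beta and 50 nM biotinylated H3K9me3 peptide was read by AlphaScreen. Buffer was PBS pH 7.4 with 0.01% Tween-20. Incubations ran 30 min at room temperature, with 10 ug/mL donor/acceptor beads.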
BAZ2B inh – blocks human BAZ2B; AID 504333; AlphaScreen BAZ2B-H3K14Ac peptide displacement; Potency, µM (doses to about 114 µM), inactives show at the top dose activity change, negative = inhibition, most hits filed as inhibitors; 4.4% of 360,000 active; note: % is set by controls: 0 for no effect and ±100 for the full control effect; nearly all actives have a fitted effect of over 60% in size
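AlphaScreen displacement of biotin-H3(5-23)K14Ac peptide (50 nM final) from BAZ2B (50 nM final) in PBS pH 7.4, 0.01% Tween-20; complex preformed 30 min RT, then compounds (top 110 uM) 30 min RT, beads 20 min dark.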
G9a block – blocks human histone lysine methyltransferase G9a; G9a H3K9 monomethylation, AlphaScreen, 2 h; 8.8% of 350,000 active; Q96KQ7; Potency, µM (highest dose often 102 µM), for inactives: at the top dose activity, negative = inhibition, hits mostly inhibitors; AID 504332; note: % is set by controls: 0 for no effect and ±100 for the full control effect; nearly all actives have a fitted effect of over 75% in size
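Using a bead-based AlphaScreen, monomethylated H3K9 product from 2 h room-temperature reactions (G9a 20 nM, peptide 500 nM, SAM 20 uM) was detected with 0.5 ug/mL rabbit anti-H3K9me1 antibody.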
* hit, by the source's call; ? = inconclusive; nt = no result shown; ! = a repeat was not active; [ ] = another dose, or the depositor's remark. Calls come from the whole dose curve; as a rule, active = well fitted curve in the direction sought with a large enough effect; inconclusive = small, poorly fitted or top-dose-only effect, or another doubt; inactive = no such curve, though single readings can be large; an effect the other way counts as inactive or inconclusive. Potency is the fitted concentration of half-maximal effect.

SMILES	L3MBTL1 inh	Sfp inh	JMJD2A Tudor	HP1b binding inh	BAZ2B inh	G9a block
NC(=O)COc1ccc(/C=C2\C(=O)ON=C2c2ccccc2)cc1	0%	nt	-2%	13%	-18%	16%[12.7 µM]
Cc1ccc2c(=O)cc(C(=O)Nc3c(C)n(C)n(-c4ccccc4)c3=O)oc2c1	nt	nt	-3%	27%	-6%	?
O=[N+]([O-])c1ccccc1/C=C/C=N/n1c(-c2ccccc2F)n[nH]c1=S	?	28µM*	45µM*	?	?	1.8µM*
CCOc1ccccc1N1C(=O)CC(Nc2ccc(N3CCOCC3)cc2)C1=O (configuration not stated)	28µM*	-13%	?	?	?	?
COc1ccc(N2CCN(Cc3nc4c(c(=O)n(C)c(=O)n4C)n3CCc3ccccc3)CC2)cc1	-2%	-5%	-19%	3%	-3%	7.9µM*
N#C/C(=C/c1ccc(N2CCOCC2)o1)c1nc2ccccc2[nH]1	-13%	20µM*	?	-19%	?	8.9µM*
O=C(Cc1ccc(Cl)cc1)Nc1ccc2nn(-c3ccccc3)nc2c1	nt	nt	-3%	32%	-2%	4%[59 µM]
COc1cc(C)ccc1NC(=O)Cc1csc(NC(=O)Nc2ccccc2OC)n1	-4%	nt	-31%	7%	?	13µM*
COc1ccccc1/C=C/C(=O)Nc1ccc(S(=O)(=O)Nc2cc(C)nc(C)n2)cc1	nt	-4%	-10%	9%	?	35µM*
COc1ccc(N2CCN(C(=O)C(C)(C)Oc3ccc(Cl)cc3)CC2)cc1	?	?	50µM*	?	40µM*	7.9µM*
CC1(C)Cc2ccccc2C(CSc2ccccc2C(=O)O)=N1	-13%	-29%	56µM*	-39%	50µM*	nt
Cc1ccc2[nH]c(-c3cccc(N)c3)cc2c1	-17%	18%	?	?	50µM*	50µM*
Cc1ccc[n+](-c2nc([O-])sc2/C=N/Nc2ccc([N+](=O)[O-])cc2)c1	-16%	-8%	-18%	4%	40µM*	11µM*
CCCCC/C=C\C\C=C/C=C/C=C/[C@@H](SCC(NC(=O)CCC(N)C(=O)O)C(=O)NCC(=O)O)[C@@H](O)CCCC(=O)O (some centres not stated)	nt	-2%	nt	nt	nt	nt
Cc1ccc(S(=O)(=O)C(CNS(=O)(=O)c2ccc(F)c(C)c2)c2cccs2)cc1 (configuration not stated)	nt	nt	-17%	8%	4%	5%[59 µM]
Cc1ccc2nc(Cl)c(/C=N/Nc3ccc(C(=O)O)cc3)cc2c1	nt	-22%	-25%	32%	?	50µM*
Cc1nn(C)c(C)c1CS(=O)(=O)c1ccccc1	nt	-3%	-11%	35%	-6%	50µM*
COc1cccc(C(=O)NC(c2ccccc2)C2CCCC2)c1 (configuration not stated)	1%	14%	22µM*	1%	1%	3%
CCN1C(=O)/C(=c2\sc3nc(=O)c(Cc4ccccc4)nn3c2=O)c2ccccc21	-16%	25µM*	?	-31%	?	25µM*
COc1ccc(S(=O)(=O)NCCc2sc(-c3cccnc3)nc2C)cc1	nt	nt	-8%	12%[57 µM]	1%	-5%[59 µM]
CCOC(=O)Cc1csc(NC(=S)NC(=O)c2ccccc2)n1	-2%	16µM*	-16%	62%	?	?
CC(C)(C)c1ccc(O)c(O)c1	-3%	nt	13µM*	?	-8%	9%[0.501 µM]
Cc1ccc(C(=O)O)cc1NC(=O)C1=CSCCO1	nt	7%	14%	53%	-7%	50µM*
O=C(c1cnc(N2CCOCC2)c2ccccc12)N1CCN(c2ccccc2)CC1	nt	nt	-21%	15%[57 µM]	-3%	-2%[59 µM]
O=C(NNC(=O)c1cccc(Br)c1)Nc1ccc(Cl)cc1	-6%	18%	13µM*	?	-10%	0%
COc1cc(NS(=O)(=O)c2ccc(NC(=S)NC(=O)c3ccco3)cc2)nc(OC)n1	nt	-25%	-12%	10%	?	nt
O=C(NC1CC1)C1CCN(S(=O)(=O)c2cc(Cl)ccc2Cl)CC1	0%	-20%	-2%	26%	56µM*	13µM*
COc1cc(/C=C/C(=O)O)ccc1O	nt	6%	-9%	28%	nt	-39%[2.33 µM]
CCc1ccc(NC(=O)Cn2c(=O)n(CCC(C)C)c(=O)c3cccnc32)cc1	nt	nt	-12%	52%	7%	-8%[59 µM]
CC(C)c1ccc2oc(-c3ccc(Cl)c(NC(=O)c4cccs4)c3)nc2c1	nt	nt	-9%	14%	-12%	5%[59 µM]
